# Assay outcomes (PubChem BioAssay)
# In the library only some 3.5% were active in any assay of this set; here they are far more common.
# TEAD-YAP block – TEAD-YAP interaction inhibition. inhibition, % at 9.12 µM. HEK-TIYL cells, TEAD-Gal4/YAP UAS-luciferase luminescence. actives 1.4% (n = 640,000); in the data active = inhibition above about 32%;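 note: 0% = median of test compound wells and 100% = reference inhibitor wells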
# GPR151 ag – activators of human GPR151. Q8TDV0. PathHunter beta-arrestin GPR151 cells, luminescence. activation, % at 11.2 µM. actives 1% (n = 650,000); in the data active = activation above about 4.9%;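 note: 0% = median of compound wells and 100% = cells with positive control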
# MITF inh – human MITF inhibition, primary screen; actives 0.91% (n = 650,000); inhibition, % at 2.6 µM; AlphaScreen MITF homodimerization, bead proximity signal; AID 1259374; O75030; in the data active = inhibition above about 50%;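 note: 0% = vehicle wells with protein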
# FBW7 activator – activators of human E3 ligase FBW7. AlphaScreen FBW7–phospho-cyclin E peptide binding, activator screen. normalized activity (activation), % at 26.1 µM. actives 0.13% (n = 650,000); in the data active = normalized activity above about 1.9%;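 note: purified mutant Fbw7 with reduced substrate affinity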
# GPR151 confirm – confirmation of human GPR151 activators; GPR151 PathHunter beta-arrestin cells, luminescence, 90 min; % of EA-reagent control over plate median; shares compounds with GPR151 ag; 6,700 tested, under 10 active; activation, % at 11.2 µM;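 active = mean percent activation across replicates above the confirmation screen cutoff of 4.91%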
# GPR119 ag – activates human GPR119 in a GPR151 counter-screen. actives 0.3% (n = 6,700). GPR119 PathHunter beta-arrestin cells, luminescence, 90 min; 0 = compound-well median, 100 = enzyme-acceptor control. activation, % at 11.2 µM. shares compounds with GPR151 ag;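 active = mean percent activation in the counterscreen above 29.09%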;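 note: counterscreen on off-target GPR119 to flag nonselective hits from the GPR151 activator screen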
# Target sequence (Q8TDV5 whole entry, looked up): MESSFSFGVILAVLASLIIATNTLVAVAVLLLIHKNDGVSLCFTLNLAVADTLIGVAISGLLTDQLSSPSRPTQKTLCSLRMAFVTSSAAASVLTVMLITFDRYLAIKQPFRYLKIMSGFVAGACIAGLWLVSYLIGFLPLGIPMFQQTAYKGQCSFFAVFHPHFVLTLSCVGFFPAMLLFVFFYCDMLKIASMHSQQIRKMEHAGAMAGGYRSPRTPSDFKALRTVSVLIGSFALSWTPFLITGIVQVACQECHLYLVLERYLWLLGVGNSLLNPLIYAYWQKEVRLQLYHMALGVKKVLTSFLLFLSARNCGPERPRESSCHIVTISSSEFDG
# * = called active by the depositor; x = not tested or not shown.
SMILES,TEAD-YAP block,GPR151 ag,MITF inh,FBW7 activator,GPR151 confirm,GPR119 ag
Cc1nc2ccccn2c1-c1csc(Nc2ccc(S(N)(=O)=O)cc2)n1,-2.7,0.2,5.0,0.0,x,x
COc1cc(C2C(C(=O)OCCc3ccccc3)=C(C)NC3=C2C(=O)CC(C)(C)C3)ccc1OCc1ccccc1 (stereo unspecified),-2.1,1.9,4.8,-0.1,x,x
OCC1(Cc2ccccc2)CCN(Cc2cccc3nonc23)CC1,1.6,2.2,0.0,-0.2,x,x
c1ccc(CN2CCC(N3CCN(Cc4ccccc4)CC3)CC2)cc1,2.0,-0.5,23.8,0.2,x,x
COc1cc2nc(CN(C)Cc3cc(C)no3)nc(N)c2cc1OC,-31.0,2.8,16.7,0.2,x,x
CC(C)[C@@H](Cn1nc(-c2ccc(F)c(F)c2)ccc1=O)NC(=O)c1ccc(=O)[nH]n1,-0.4,9.0*,5.9,-0.1,0.1,4.7
Cc1cc(C(=O)NNC(=O)COc2ccccc2)n[nH]1,-0.1,-0.9,-3.9,0.1,x,x
CCOC(=O)n1nc(Cc2ccncc2)c2ccccc2c1=O,-0.8,5.2*,12.4,-0.1,0.5,7.2
Cc1cc(C)nc(N/N=C/c2cc([N+](=O)[O-])ccc2O)n1,18.8,0.3,43.7,-1.3,x,x
COc1ccc(NC(=S)NNS(=O)(=O)c2cccc([N+](=O)[O-])c2)cc1,-11.1,4.9*,-23.7,-0.2,0.1,-13.2
Cc1ccc(C(=O)C(NC(=O)c2ccco2)Nc2cccc([N+](=O)[O-])c2)cc1 (stereo unspecified),-2.6,1.8,22.3,-0.1,x,x
C#Cc1cccc(N2C(=O)c3cc4ccccc4c(-c4ccccc4)c3C2=O)c1,7.4,5.4*,6.8,-0.1,0.6,-5.0
CN1CCN(c2cc(N3CCN(CCC#N)CC3)c([N+](=O)[O-])cc2F)CC1,8.6,0.3,4.8,-0.1,x,x
COc1ccccc1/C=C/CN1CCN(Cc2cccs2)C(CCO)C1 (stereo unspecified),2.7,6.9*,8.4,0.2,-1.0,-9.8
CC(C)(C)CC(=O)NCCCS(=O)(=O)N1CCN(c2ccc(F)cc2)CC1,12.8,6.6*,10.2,0.0,0.8,1.1
CCN1CCN(C(=S)Nc2cccc(Cl)c2)CC1,6.4,5.8*,23.1,0.0,-0.1,-4.3
CC(C)N1C(=O)CC(Nc2ccc(N3CCOCC3)cc2)C1=O (stereo unspecified),-27.3,0.5,1.2,-0.5,x,x
CC(C)[C@@H](CO)Nc1ccc2ncc(-c3ccc4ccccc4c3)n2n1,14.4,-0.8,-22.3,-0.3,x,x
CN(C)S(=O)(=O)c1ccc(NC(=O)/C=C/c2ccco2)cc1,-22.9,8.3*,7.4,0.2,0.9,3.8
COc1ccc(CCNc2ncnc3c2nc(N2CCc4ccccc4C2)n3C(C)C)cc1,15.2,2.3,4.9,-0.1,x,x
Oc1ccccc1/C=N\Nc1nc2ccccc2[nH]1,-27.9,-0.1,16.0,-0.8,x,x
CCNC(=O)c1sc2cc(C)ccc2c1Cl,-27.9,6.4*,9.2,-0.1,-0.9,-4.5
O=C(c1ccccc1)c1ccc(C(=O)N2CCCCC2)o1,-57.0,6.7*,-5.8,0.0,-0.6,-6.8
CCC(=O)N1c2ccc(S(=O)(=O)N3CCN(c4ccccc4)CC3)cc2CC1C (stereo unspecified),1.0,-0.4,15.5,0.2,x,x
Cc1nc2ccccc2n1CC(O)COc1ccc2ccccc2c1 (stereo unspecified),14.5,0.6,11.1,-0.4,x,x
SMILES,TEAD-YAP block,GPR151 ag,MITF inh,FBW7 activator,GPR151 confirm,GPR119 ag
CC(C(=O)Nc1ccc(Br)cn1)N1Cc2ccccc2C1=O (stereo unspecified),84.7*,7.2*,-0.6,-0.1,0.0,-1.7
OCC1(Cc2ccccc2)CCN(Cc2cccc3c2OCO3)CC1,-4.3,5.0*,-3.2,-0.1,0.1,-3.2
CN(C)CCC(Oc1ccc(F)cc1)c1ccc(S(C)(=O)=O)cc1 (stereo unspecified),6.0,5.6*,33.7,-0.1,-0.3,9.6
CCOC(=O)c1sc(NC(=O)CSc2nnc(CNC(=O)c3ccco3)n2-c2ccccc2OC)c(C(=O)OCC)c1C,5.3,8.7*,-2.0,-0.1,-0.8,-13.4
Oc1ccc(-c2csc(Nc3ccc(Cl)cc3)n2)cc1O,-75.3,-1.2,-1.1,-0.3,x,x
CCC(C)n1c(SCc2ccccc2F)nc2ccsc2c1=O (stereo unspecified),-5.6,-0.4,6.6,0.0,x,x
Cc1sc2nc(CSc3nnnn3-c3ccccc3)[nH]c(=O)c2c1C,5.0,0.5,9.3,0.2,x,x
